Test results as given in PubChem BioAssay.
Activity calls are given as the source filed them.

Columns and labels:
Albumin (Bos taurus) = Albumin (Bos taurus) (UniProt P02769); test: bovine serum albumin binders on microarray, profiling panel, artefact control for SMM control protein annotation, biochemical, small-molecule microarray, Alexa647 label, 635/667 nm fluorescence (AID 1118); conditions: BSA-A647 binding, fluorescence 635 nm, higher = more signal;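 further: score merges 667 nm emission intensity and signal-to-noise per printed compound spot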
Chain of Albumin (Bos taurus) (P02769 whole entry, looked up): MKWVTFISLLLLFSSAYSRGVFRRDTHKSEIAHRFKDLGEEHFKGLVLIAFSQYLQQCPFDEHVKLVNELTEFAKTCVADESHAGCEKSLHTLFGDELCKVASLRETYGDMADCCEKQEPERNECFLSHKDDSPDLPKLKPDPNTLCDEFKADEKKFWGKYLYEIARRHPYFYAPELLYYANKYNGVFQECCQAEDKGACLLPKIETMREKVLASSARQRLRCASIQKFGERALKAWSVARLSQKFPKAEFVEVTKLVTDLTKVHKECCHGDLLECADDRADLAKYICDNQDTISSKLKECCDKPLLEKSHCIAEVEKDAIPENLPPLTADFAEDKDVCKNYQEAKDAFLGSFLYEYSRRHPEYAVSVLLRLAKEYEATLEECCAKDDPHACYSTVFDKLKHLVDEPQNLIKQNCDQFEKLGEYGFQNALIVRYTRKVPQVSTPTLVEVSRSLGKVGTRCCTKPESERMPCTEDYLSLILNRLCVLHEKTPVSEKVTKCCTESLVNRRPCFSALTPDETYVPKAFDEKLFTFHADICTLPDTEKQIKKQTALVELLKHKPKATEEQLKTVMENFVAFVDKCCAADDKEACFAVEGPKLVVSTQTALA

[1] = small-molecule microarray binders of probe aXIP, primary screen, biochemical, NeuroSMM set, 635/667 nm fluorescence (AID 1119); conditions: higher = more signal, called active from +8 up or from −8 down;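 further: probe is the protein aXip251-270 applied at 1 µg/mL to compound-printed slides; binding of probe to printed compounds measured as 667 nm fluorescence plus signal to noise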
[2] = small-molecule binders of probe aNOTCH3, primary screen, biochemical, small-molecule microarray, 635/667 nm fluorescence (AID 1120); conditions: higher = more signal;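 further: probe is a biotin-tagged antibody raised against NOTCH3 rather than NOTCH3 protein; score merges spot fluorescence near 667 nm with spot signal to noise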
[3] = small-molecule binders of probe aNOTCH2, primary screen, biochemical, small-molecule microarray, 635/667 nm fluorescence (AID 1121); conditions: higher = more signal;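 further: score merges feature fluorescence read at 667 nm with its signal to noise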
[4] = biological target: Carbonic anhydrase 2 (Homo sapiens) (UniProt P00918); test: CAII small-molecule binders, profiling panel, biochemical, small-molecule microarray, Alexa647-labelled CAII (AID 1122); conditions: CAII-A647 binding fluorescence, higher = more signal
[5] = COS7 lysate on small-molecule microarray, probe aHis, 635 nm (AID 1123); conditions: COS7 cell lysate, fluorescence, higher = more signal;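 further: z-score combines 667nm fluorescence intensity with signal-to-noise per printed compound spot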
[6] = compound binding in COS7 lysate, probe aLAP1, primary screen, cell lysate, small-molecule microarray (AID 1124); conditions: probe aLAP1, fluorescence, higher = more signal;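 further: lysate comes from COS7 cells expressing LAP1 and is applied at 0.3 µg/mL; score merges spot fluorescence near 667 nm with signal-to-noise over triplicate slides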
Sam68 (KHDRBS1) = test: Sam68 small-molecule binders, primary screen, biochemical, small-molecule microarray, 635 nm fluorescence (AID 1125); conditions: small-molecule microarray binding, higher = more signal;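 further: score merges 667 nm channel intensity with signal to noise over triplicate slides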
[7] = tested on: Chordin-like protein 2 (CHRDL2); test: CHRDL2 small-molecule binders, primary screen, biochemical, small-molecule microarray, 635 nm fluorescence (AID 1126); conditions: small-molecule microarray binding, fluorescence 635 nm; higher = more signal;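 further: printed compound slides probed with Chrdl2 protein at 4 µg/mL for 1 h at 4 C; score merges 667 nm emission intensity with signal to noise over three replicate slides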
[8] = biological target: Concanavalin-A (Canavalia ensiformis) (UniProt P02866); test: ConA small-molecule binders, primary screen, artefact control for SMM control protein annotation, biochemical, small-molecule microarray, Alexa647 label, 635 nm (AID 1127); conditions: ConA-A647 binding fluorescence, higher = more signal;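 further: z combines 667 nm emission intensity with signal-to-noise across three replicate slides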
Chain of Concanavalin-A (Canavalia ensiformis) (P02866 whole entry, looked up): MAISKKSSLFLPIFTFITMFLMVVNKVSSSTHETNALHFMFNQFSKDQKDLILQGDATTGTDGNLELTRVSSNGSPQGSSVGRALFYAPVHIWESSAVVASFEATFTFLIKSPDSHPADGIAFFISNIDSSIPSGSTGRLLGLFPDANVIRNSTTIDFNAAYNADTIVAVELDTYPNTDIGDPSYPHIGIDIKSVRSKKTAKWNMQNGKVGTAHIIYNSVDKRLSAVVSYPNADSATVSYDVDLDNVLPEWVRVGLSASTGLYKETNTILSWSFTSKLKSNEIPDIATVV

[9] = anti-His antibody binders, primary screen, artefact control for SMM control protein annotation, biochemical, small-molecule microarray, 635 nm fluorescence (AID 1128); conditions: anti-His Alexa647 antibody binding, higher = more signal;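 further: score merges feature fluorescence with signal-to-noise for each printed compound spot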
[10] = tested on: Human papillomavirus type 1a E7 protein (residues 1-88); test: HPV1a E7 small-molecule binders, primary screen, biochemical, small-molecule microarray, residues 1-88, 635 nm (AID 1129); conditions: small-molecule microarray binding, fluorescence 635 nm; higher = more signal
[11] = biological target: Focal adhesion kinase 1 (Homo sapiens) (UniProt Q05397); test: small-molecule microarray binders of FAK, primary screen, biochemical, 635/667 nm fluorescence, BSA, DTT (AID 1130); conditions: PTK2 binding, 635 nm fluorescence, higher = more signal;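 further: composite of spot emission at 667 nm and signal to noise over triplicate slides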
Chain of Focal adhesion kinase 1 (Homo sapiens) (Q05397 whole entry, looked up): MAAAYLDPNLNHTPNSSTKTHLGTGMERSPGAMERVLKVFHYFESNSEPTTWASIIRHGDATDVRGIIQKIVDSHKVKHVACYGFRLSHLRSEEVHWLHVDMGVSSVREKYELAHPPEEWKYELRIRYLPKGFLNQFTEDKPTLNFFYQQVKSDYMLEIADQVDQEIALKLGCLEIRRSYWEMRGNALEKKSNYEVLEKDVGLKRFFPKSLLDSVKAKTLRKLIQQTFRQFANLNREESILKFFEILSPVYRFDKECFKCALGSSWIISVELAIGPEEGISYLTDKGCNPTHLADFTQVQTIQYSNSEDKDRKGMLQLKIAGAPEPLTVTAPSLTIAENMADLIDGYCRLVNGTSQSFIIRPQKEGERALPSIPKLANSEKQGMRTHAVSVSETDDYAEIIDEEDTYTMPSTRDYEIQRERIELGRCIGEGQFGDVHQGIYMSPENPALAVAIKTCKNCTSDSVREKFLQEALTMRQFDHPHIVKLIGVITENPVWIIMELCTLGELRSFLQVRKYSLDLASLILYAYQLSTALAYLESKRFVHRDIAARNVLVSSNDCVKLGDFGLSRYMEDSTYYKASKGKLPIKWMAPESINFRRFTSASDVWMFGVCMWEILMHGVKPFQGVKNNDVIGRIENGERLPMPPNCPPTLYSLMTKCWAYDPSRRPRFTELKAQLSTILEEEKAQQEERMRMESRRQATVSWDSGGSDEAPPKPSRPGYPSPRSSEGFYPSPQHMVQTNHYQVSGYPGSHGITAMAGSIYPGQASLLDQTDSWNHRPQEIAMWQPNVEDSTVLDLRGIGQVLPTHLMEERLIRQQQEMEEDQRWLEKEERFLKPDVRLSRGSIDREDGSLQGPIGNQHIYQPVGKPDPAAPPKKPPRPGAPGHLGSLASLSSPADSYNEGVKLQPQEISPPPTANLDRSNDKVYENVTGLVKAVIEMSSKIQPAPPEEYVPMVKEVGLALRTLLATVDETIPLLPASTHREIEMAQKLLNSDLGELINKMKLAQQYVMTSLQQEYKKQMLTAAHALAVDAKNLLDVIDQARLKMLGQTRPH

[12] = tested on: Fibrinogen (Alexa647-labelled); test: fibrinogen binders on compound microarrays, profiling panel, artefact control for SMM control-protein annotation, biochemical, small-molecule microarray, 635/667 nm fluorescence (AID 1131); conditions: fibrinogen-A647 binding fluorescence, higher = more signal;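 further: z-score merges 667 nm fluorescence with per-spot signal-to-noise over triplicate slides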
[13] = biological target: Follistatin (Homo sapiens) (UniProt P19883); test: follistatin binders on small-molecule microarrays, primary screen, biochemical, small-molecule microarray, 635/667 nm fluorescence (AID 1132); conditions: FST binding, 635 nm fluorescence, higher = more signal
Chain of Follistatin (Homo sapiens) (P19883 whole entry, looked up): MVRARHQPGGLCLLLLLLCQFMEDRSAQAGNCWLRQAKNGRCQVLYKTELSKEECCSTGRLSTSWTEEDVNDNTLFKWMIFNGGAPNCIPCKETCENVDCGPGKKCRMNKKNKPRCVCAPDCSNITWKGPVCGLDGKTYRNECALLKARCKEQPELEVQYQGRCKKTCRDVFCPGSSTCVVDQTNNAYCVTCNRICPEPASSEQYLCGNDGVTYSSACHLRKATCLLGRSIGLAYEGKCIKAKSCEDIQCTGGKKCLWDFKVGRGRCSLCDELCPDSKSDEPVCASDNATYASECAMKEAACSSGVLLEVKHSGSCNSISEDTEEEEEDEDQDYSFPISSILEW

[14] = biological target: Fibroblast growth factor 2 (Homo sapiens) (UniProt P09038); test: FGF2 binders on small-molecule microarrays, primary screen, biochemical, small-molecule microarray, 635/667 nm fluorescence (AID 1133); conditions: small-molecule microarray binding, FGF2, fluorescence 635/667; higher = more signal
Chain of Fibroblast growth factor 2 (Homo sapiens) (P09038 whole entry, looked up): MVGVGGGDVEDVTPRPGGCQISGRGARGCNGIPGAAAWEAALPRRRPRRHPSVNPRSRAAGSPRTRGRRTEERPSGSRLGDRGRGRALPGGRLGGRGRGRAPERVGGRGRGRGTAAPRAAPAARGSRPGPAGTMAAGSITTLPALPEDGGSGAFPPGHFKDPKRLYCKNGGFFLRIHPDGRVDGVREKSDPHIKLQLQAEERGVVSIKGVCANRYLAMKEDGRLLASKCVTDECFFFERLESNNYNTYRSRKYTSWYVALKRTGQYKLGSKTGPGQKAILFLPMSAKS

[15] = mitochondrial membrane potential change in A549 cells, profiling panel, cell-based, JC-1 fluorescence, basal, 24 h, 100 nL (AID 1138); conditions: higher = more signal;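 further: A549 lung adenocarcinoma cells under basal conditions with no added stimulus; test concentration not given here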
Lefty1 = Lefty1 binders on small-molecule microarrays, primary screen, biochemical, small-molecule microarray, 635/667 nm fluorescence (AID 1139); conditions: small-molecule microarray binding, fluorescence 635/667; higher = more signal
[16] = tested on: wheat germ agglutinin (Triticum aestivum), Alexa647-labelled; test: wheat germ agglutinin binders on compound microarrays, profiling panel, artefact control for SMM control-protein annotation, biochemical, small-molecule microarray, 635/667 nm fluorescence (AID 1140); conditions: WGA-A647 binding, 635 nm fluorescence, higher = more signal;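 further: score merges 667 nm feature emission with signal to noise over triplicate slides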
[17] = biological target: Luciferin 4-monooxygenase (Photinus pyralis) (UniProt P08659); test: firefly luciferase enzyme inhibitors, primary screen, biochemical, luminescence, purified enzyme, 2006 set (AID 1141); conditions: SteadyGlo luminescence, 30 min, higher = more signal, called active from +8 up or from −8 down;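 further: cell-free assay with purified firefly luciferase at 100 ng per well in PBS; test concentration not given here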
Chain of Luciferin 4-monooxygenase (Photinus pyralis) (P08659 whole entry, looked up): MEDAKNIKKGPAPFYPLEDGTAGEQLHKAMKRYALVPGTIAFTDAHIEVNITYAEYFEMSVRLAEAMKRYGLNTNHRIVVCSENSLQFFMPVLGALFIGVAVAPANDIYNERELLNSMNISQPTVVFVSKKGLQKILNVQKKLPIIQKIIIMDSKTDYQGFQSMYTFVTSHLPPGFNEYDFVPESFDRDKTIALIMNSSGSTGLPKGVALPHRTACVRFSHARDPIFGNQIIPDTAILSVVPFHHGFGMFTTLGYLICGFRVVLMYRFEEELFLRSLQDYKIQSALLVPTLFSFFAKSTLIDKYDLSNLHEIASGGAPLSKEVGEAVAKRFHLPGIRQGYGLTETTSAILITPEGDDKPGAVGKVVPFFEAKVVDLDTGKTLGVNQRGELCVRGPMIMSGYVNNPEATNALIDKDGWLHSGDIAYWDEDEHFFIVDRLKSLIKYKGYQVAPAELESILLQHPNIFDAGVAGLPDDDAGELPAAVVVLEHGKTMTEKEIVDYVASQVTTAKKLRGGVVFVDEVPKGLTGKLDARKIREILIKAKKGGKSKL

| Structure (SMILES) | composite z-score (Albumin (Bos taurus)) | composite Z-score [1] | composite z-score [2] | composite z-score [3] | composite z-score [4] | composite z-score [5] | composite z-score [6] | composite z-score (Sam68 (KHDRBS1)) | composite z-score [7] | composite z-score [8] | composite z-score [9] | composite z-score [10] | composite z-score [11] | composite z-score [12] | composite z-score [13] | composite z-score [14] | z-score [15] | composite z-score (Lefty1) | composite z-score [16] | z-score [17] |
| --- | --- | --- | --- | --- | --- | --- | --- | --- | --- | --- | --- | --- | --- | --- | --- | --- | --- | --- | --- | --- |
| O=C1C2C=CC(C(O)c3ccc4c(c3)OCO4)N(Nc3ccc([N+](=O)[O-])cc3)C2C(=O)N1c1ccccc1 (stereo not given) | 0.854 | -0.0054 (inactive) | 0.0225 | -0.104 | 0.699 | 1.15 | 0.345 | 0.597 | -0.0385 | 0.813 | 1.29 | 0.978 | -0.0123 | 0.293 | 0.225 | -0.0036 | -0.35 | 0.313 | 0.0897 | 0.382 (inactive) |
| C=CC[C@]1(C(=O)NCc2ccccc2)N=C(c2ccc(OCCCO)cc2)O[C@H]1c1ccccc1CN=[N+]=[N-] | 0.183 | -0.451 (inactive) | 0.367 | -0.104 | 0.563 | 0.935 | 0.403 | 1.31 | -0.329 | 0.79 | 1.25 | 1.21 | 0.112 | 1.02 | 1.31 | 1.09 | 1.22 | 0.497 | 0.666 | -0.238 (inactive) |
| COCC(=C=CC[C@H](O)c1ccccc1OCCO)CCO | 0.003 | -0.325 (inactive) | -0.0048 | -0.0475 | 0.774 | 0.969 | 0.162 | 0.853 | -0.546 | 0.298 | -0.69 | 0.268 | 0.432 | 0.869 | 0.992 | 1.11 | 0.417 | 1.15 | 1.14 | 0.109 (inactive) |
| COc1ccc(NC(=O)O[C@H]2[C@H](OC(=O)c3cc4ccccc4[nH]3)[C@@H](OC(=O)c3cc4ccccc4[nH]3)[C@@H](OC)O[C@@H]2CO)cc1 | 0.144 | 0.561 (inactive) | -0.235 | -0.0404 | 0.541 | 1.24 | 0.614 | 0.156 | -0.113 | -0.586 | 1.23 | 0.359 | 0.448 | 0.662 | 0.752 | 1.38 | 0.816 | 0.194 | 0.566 | -2.09 (inactive) |
| O=C1C2C=CC(C(O)c3ccc(-c4ccccc4)s3)N(Nc3ccccc3)C2C(=O)N1c1ccccc1 (stereo not given) | 0.931 | -0.375 (inactive) | 0.24 | 0.0554 | 0.591 | 2.82 | 0.103 | 1.31 | 0.0135 | 0.963 | 2.17 | 1.25 | 0.473 | 0.974 | 0.899 | -0.413 | 0.267 | -0.28 | 0.807 | 0.192 (inactive) |
| C=CCOC(=O)[C@H]1[C@@H]2C(=O)O[C@@H](c3ccccc3)[C@@H](c3ccccc3)N2[C@@H](c2ccc(OCCOC(=O)[C@@H]3C[C@@H]4C(=O)N5CCC[C@H]5C(=O)N4[C@@H]3c3cccc(OCCO)c3)cc2)[C@]12C(=O)Nc1ccc(I)cc12 | -0.656 | 0.686 (inactive) | 1.12 | 0.117 | 0.269 | 1.15 | 0.322 | 1.29 | 1.18 | 1.14 | 1.55 | 1.2 | 0.402 | 0.726 | 1.45 | 1.4 | -0.838 | 1.38 | 0.458 | -1.12 (inactive) |
| CN1CCC(CCCO)=CC1c1cccs1 (stereo not given) | -0.552 | 0.639 (inactive) | -0.0048 | -0.148 | 0.74 | -0.743 | -0.476 | -0.203 | -0.154 | -0.384 | -0.321 | -0.902 | -0.698 | 0.0141 | -0.0163 | 0.184 | 0.391 | 0.118 | -0.485 | 0.0421 (inactive) |
| COCCCNC(=O)[C@@]1(Cc2ccccc2CN=[N+]=[N-])N=C(c2ccc(OCCCO)cc2)O[C@H]1c1ccccc1CN=[N+]=[N-] | 1.02 | 0.585 (inactive) | 0.459 | -0.0438 | 0.594 | 2.58 | 0.574 | 1.29 | -1.13 | 0.972 | 2.03 | 1.19 | 0.125 | 0.922 | 0.63 | -0.263 | -0.556 | 0.0147 | 0.28 | -2.66 (inactive) |
| O=C(CS)NCCCCCNC(=O)[C@@H]1C[C@@H]2C(=O)NCC(=O)N2[C@@H]1c1cccc(OCCO)c1 | 0.57 | 0.498 (inactive) | -0.162 | -0.125 | 0.179 | 1.61 | 0.783 | 0.459 | 0.656 | 0.324 | 3.09 | -0.0552 | 1.8 | 0.0984 | 1.25 | 0.817 | 1.12 | 0.106 | 0.502 | -2.27 (inactive) |
| O=C1N(CCS(=O)(=O)c2ccccc2)c2ccccc2[C@@H]2OC(c3ccc(OCCCO)cc3)=N[C@]12Cc1ccccc1 | 0.484 | -0.209 (inactive) | 0.126 | -0.0244 | 0.391 | 0.898 | 0.474 | 1.3 | 0.837 | 1.12 | 1.65 | 1.19 | 1.05 | 0.959 | 1.43 | 1.71 | 2.29 | 1.18 | 0.668 | -11.5 (active) |
| C=C(CCCC)/C(=C/C[C@H](OC(C)=O)c1ccccc1OCCO)c1cnc2ccccc2c1 | 0.553 | 0.282 (inactive) | -0.12 | -0.173 | 0.5 | 0.376 | 0.0282 | 0.8 | 0.77 | 0.706 | 0.528 | 0.545 | -0.0464 | -0.128 | 0.891 | 0.481 | 1.76 | 0.861 | 0.664 | -0.895 (inactive) |
